# From PubChem BioAssay (NCI)
# The panel holds about 79,000 compounds, 15% with a hit somewhere; the sample as a whole holds those more often. Activity calls are given as the source filed them. No stated cut-off is given here; in the data, active means growth inhibition above about 70%; inactive means the rest.
# Experiment: NCI Yeast Anticancer Drug Screen. Data for the sgs1 mgt1 strain (AID 161);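 further: 0% = growth of cultures given vehicle only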
# Conditions: S. cerevisiae sgs1 mgt1 strain, at 50.0 µM, hits give high values
# Summary of the method: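 Test agents were incubated with a DNA-repair-mutant yeast strain. Growth was then read and compared against vehicle-treated controls.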
row,Compound,growth inhibition
1,C=CCOC(=O)NC(CCC(=O)OC)C(=O)O (stereo not given),-6.25% (inactive)
2,Cc1ccc(/C=C/C(=O)c2c([O-])on[n+]2-c2ccccc2)cc1,21.9% (inactive)
3,COC(=O)c1cc(C)c(C)c2c1NC(=O)CNC2=O,3.95% (inactive)
4,CCOC(=O)C1C(NNC(N)=O)CN(C(=O)OCC)C1C(=O)OCC (stereo not given),-15.9% (inactive)
5,CCOC(=O)/C=C(/C)C#N,-11.8% (inactive)
6,N#Cc1ccccc1C#N,-7.7% (inactive)
7,C[N+](C)(C)c1ccc(C(N)C(=O)O)cc1 (stereo not given),-17.1% (inactive)
8,O=C(O)CCC(=O)Nc1cccc(C(F)(F)F)c1,-3.15% (inactive)
9,C=C(C(N)=O)c1ccc([N+](=O)[O-])o1,62.4% (inactive)
10,CCCCN(CCCC)c1ccc(S(=O)(=O)c2ccc(N(CCCC)CCCC)cc2)cc1,9.4% (inactive)
11,Oc1ccccc1C=Nc1ccc(N2CCOCC2)cc1,10.1% (inactive)
12,COC(=O)C[C@H](C)[C@H](C)CC(=O)O,-1.6% (inactive)
13,CC1CN(C(=O)/C=C/C(=O)OC2CCCCC2)C(C)CN1C(=O)/C=C/C(=O)OC1CCCCC1 (stereo not given),-7.9% (inactive)
14,COC(=O)c1csnn1,12.7% (inactive)
15,Cc1cccc(CC(N)C(=O)O)c1 (stereo not given),-6.95% (inactive)
16,NC(=O)c1ccc(S(=O)(=NS(=O)(=O)c2ccccc2)c2ccc(C(N)=O)cc2)cc1,-11.8% (inactive)
17,COC(=O)c1nc2n[nH]c(N)c2c2c1CCCCCCCCCC2,-5.65% (inactive)
18,CC(CCC(=O)O)C1CCC2C3CCC4CCCCC4(C)C3CCC12C (stereo not given),43.3% (inactive)
19,NCCN(CCN)/[N+]([O-])=N/O,6.3% (inactive)
20,O=C([O-])[C+](C=Cc1cccc2ccccc12)C(=O)O,8.35% (inactive)

row,Compound,growth inhibition
1,COc1ccc(-c2cc(=O)c3c([nH]2)CCCC3)cc1,-11.2% (inactive)
2,CCOC(=O)C(C)c1nc2cc(N3CCOCC3)c(F)cc2[nH]c1=O (stereo not given),11.7% (inactive)
3,Cc1nc2ccc(-c3ccccc3)cc2nc1C,-20.9% (inactive)
4,CN(C)P(=O)(Nc1ccc(Cl)cc1)Nc1ccc(Cl)cc1,2.1% (inactive)
5,c1ccc(CCCCc2ccc(CCCCc3ccccc3)cc2)cc1,-2.45% (inactive)
6,CCN1CCCC(C#N)(c2ccccc2)CC1 (stereo not given),14.5% (inactive)
7,Cc1c(C)c2cc3c(=O)c(CCl)coc3c(C)c2oc1=O,16% (inactive)
8,C/C(CC(C)C)=N\NC(=O)Nc1ccccc1Cl,-2.4% (inactive)
9,CC(=O)OC1CC2C(C)(CCC3C2(C)CCC2(C)C4CC(C)(C)CCC4(C)CCC32C)C1C (stereo not given),-7.5% (inactive)
10,O=c1nc(NC(c2ccccc2)(c2ccccc2)c2ccccc2)ccn1CCCl,-1.5% (inactive)
11,Nc1nc(C2CCCC2)c(Br)c(=O)[nH]1,-17.4% (inactive)
12,CC(=O)Nc1cc(=O)[nH]c2c1CCC2,-1.8% (inactive)
13,CCOC(O)C(F)(F)C(F)(F)C(F)(F)F (stereo not given),3.5% (inactive)
14,COC1/C=C/OC2(C)Oc3c(C)c(O)c4c(c3C2=O)C(N)=C(Nc2ccccc2)C(=NC(=O)C(C)=CC=CC(C)C(O)C(C)C(O)C(C)C(OC(C)=O)C1C)C4=O (stereo not given),41.9% (inactive)
15,O=C(O)c1c(Br)c(Br)c(Br)c(Br)c1C(=O)Nc1cccc2c(O)cccc12,25.2% (inactive)
16,COc1cc(NS(=O)(=O)c2ccccc2)ccc1C,14.7% (inactive)
17,O=[N+]([O-])c1ccc2nc[nH]c2c1,-6.4% (inactive)
18,CC[N+](C)(CC)CCNc1cc2c(c3c(=O)c4ccccc4sc13)CCCC2,99.1% (active)
19,COC1=CC(=O)C(C)=CC1=O,3.5% (inactive)
20,CC1CC(=O)CCC2(C)C(OC(C)(C)C)CCC12 (stereo not given),-5.75% (inactive)
